Laboratory results: PubChem BioAssay

experiment: inhibitors of Chlamydomonas gravitaxis, primary screen, whole organism, Chlamydomonas reinhardtii, WT vs cilia-less mutant, absorbance, 96-well (AID 463189); conditions: OD600 absorbance, 2 days, at 10 µM, hits give high values;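 active = inhibition at or above 50% relative to wild type and mutant plate controls; inactive = inhibition below 50%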;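 note: 0% = wild type cc124 cells in DMSO and 100% = ciliumless bld1 mutant cells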

inhibition, inactive:
Cc1nnc(N2CCOCC2)c2ccccc12 14.9%
CCOc1ccc2c(c1)n([O-])c1c([n+]2=O)CCCC1 32.8%
C[N+]1(CCNC(=O)/C=N/O)CCCCC1 13.4%
Cc1ccc(C(=O)NCCCNCCCNC(=O)c2ccc(C)nc2)cn1 0.875%
CCCCCOc1ccccc1C(=O)NCCCC(=O)O 32.4%
CCN(CC)c1nc(C)c2c(c1C#N)CC(C)(C)OC2 -9.09%
Cn1ncc(N=Cc2ccccc2O)c1C(=O)N1CCOCC1 32.2%
CN1CCN(c2c3c(c(C#N)c4nc5ccccc5n24)CCCC3)CC1 -10.8%
CC(C(=O)NC(=O)NCc1ccccc1)N1C(=O)c2ccccc2C1=O (stereo not given) -4.8%
COC(=O)c1cc(Br)c(=O)n(-c2cc(C)on2)c1 8.55%
CCOC(=O)c1[nH]c2ccc(OC)cc2c1NC(=O)CCN1CCCC(C)C1 (stereo not given) 28.8%
COc1cccc(C(=O)c2sc(NC(C)C)nc2N)c1 -1.39%
CCOc1ccc(-c2nc(C#N)c(N3CCN(CC)CC3)o2)cc1 5.29%
CCC(CC)n1[nH]c(=O)cc1N 7.67%
CC1(C)Cc2nc(NCCN3CCOCC3)c(C#N)cc2CO1 -7.98%
COc1ccc2nc(/N=C(\N)NC(=O)C(C)(C)C)nc(C)c2c1 2.17%
CC(C)CNc1nc2c(c(=O)n(C)c(=O)n2C)n1Cc1cccc(Br)c1 13.3%
COc1ccccc1C(=O)Nc1cc(Cl)ccc1O 21.5%
c1ccc(-n2ncc3c(N4CCCC4)ncnc32)cc1 15.7%
NC(=O)C1CCN(CCC(=O)Nc2ccc(Br)cc2)CC1 44%
CCCCC(=O)c1c(C)cc(C)[nH]c1=O 0.273%
C/C(NC(=O)c1cccs1)=C1\C(=O)C[C@@H]2[C@H]1C2(C)C -3.09%
CC1CCN(c2[nH]c(=S)c(C#N)c3c2CCCC3)CC1 19.3%
CCC(=O)Nc1ccc(-c2nnc(SCC(=O)NCC3CCCO3)n2C)cc1 (stereo not given) -4.35%
Cc1nnc(N2CCCCC2)c2ccccc12 47.9%
Cc1cccc(-n2ncc3c(NCCN4CCOCC4)ncnc32)c1 34%
N#CCCN(C(=O)c1ccco1)c1ccccc1 -5.86%
N#Cc1c(N)nc(SCC(=O)NCc2ccc3c(c2)OCO3)c(C#N)c1-c1cccs1 -14%
CCC1CC2(C)NC(=O)c3c(sc4c3CC(C)(C)OC4)N2C1=O (stereo not given) 31.2%
C=CCN=C(C)C1=C(O)CCC1=O 11.3%
Cc1ccc(-n2ncc3c(NCc4cccnc4)ncnc32)c(C)c1 -12.1%
Clc1ccc(COc2ccccn2)c(Cl)c1 -0.499%
Cc1cc(=O)oc(C)c1C(=O)Nc1ccc2nsnc2c1 -6.75%
O=C(C1CCCCC1)N1CCCn2c1nc1ccccc12 -20.3%
CCc1nc(NCC2CCCO2)c(C#N)c2c1COC(C)(C)C2 (stereo not given) -12.9%
CCc1nc(N2CCOCC2)c(C#N)c2c1CCCC2 29.5%
CCc1cc(=O)oc2cc(C)c(CN3CCCC(C)C3)c(O)c12 (stereo not given) -8.79%
C=CCN=C(NC#N)SCCc1ccccc1 -0.302%
CCN(CC)CCN1C(=O)c2ccccc2NC1c1cc(OC)c(OC)c(OC)c1 (stereo not given) 16.2%
COc1ccc(C2C(C#N)=C(N)Oc3cc(C)n(CCN4CCOCC4)c(=O)c32)cc1OC (stereo not given) 1.58%
